Experiments:
Experiment in all cases: HT-SELEX; 20 mM HEPES pH 7, 140 mM KCl, 5 mM NaCl, 1 mM K2HPO4, 2 mM MgSO4, 100 uM EGTA, ZnSO4, 0.1% Tween20; room temperature, 1 h; high values mean tight binding
Conditions in all cases: protein: ivt; tags: eGFP (N-terminal); dsDNA, one strand shown
ZNF721 full-length = ZNF721 full-length (Homo sapiens, UniProt Q8TF20-2 1-923)
Summary of the method: (§1)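 Bead-immobilised tagged transcription factor (full-length or DNA-binding-domain fragment), made in HEK293 lysate or cell-free extract, was incubated with a randomized 40-base DNA library. Binding was for 1 h at room temperature in HEPES/KCl low-stringency buffer with Tween20. After washing and heat elution, bound DNA was PCR-amplified over successive cycles and Illumina-sequenced (~3 million 60 bp reads per sample). Binding signal is a relative k-mer count in selected reads; higher means tighter binding.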

ZNF721 DBD1 = ZNF721 DBD1 (Homo sapiens, UniProt Q8TF20-2 29-461)
Summary of the method: as §1

ZNF721 DBD2 = ZNF721 DBD2 (Homo sapiens, UniProt Q8TF20-2 395-923)
Summary of the method: as §1

ZNF721 DBD2, sequence (Q8TF20 383-911): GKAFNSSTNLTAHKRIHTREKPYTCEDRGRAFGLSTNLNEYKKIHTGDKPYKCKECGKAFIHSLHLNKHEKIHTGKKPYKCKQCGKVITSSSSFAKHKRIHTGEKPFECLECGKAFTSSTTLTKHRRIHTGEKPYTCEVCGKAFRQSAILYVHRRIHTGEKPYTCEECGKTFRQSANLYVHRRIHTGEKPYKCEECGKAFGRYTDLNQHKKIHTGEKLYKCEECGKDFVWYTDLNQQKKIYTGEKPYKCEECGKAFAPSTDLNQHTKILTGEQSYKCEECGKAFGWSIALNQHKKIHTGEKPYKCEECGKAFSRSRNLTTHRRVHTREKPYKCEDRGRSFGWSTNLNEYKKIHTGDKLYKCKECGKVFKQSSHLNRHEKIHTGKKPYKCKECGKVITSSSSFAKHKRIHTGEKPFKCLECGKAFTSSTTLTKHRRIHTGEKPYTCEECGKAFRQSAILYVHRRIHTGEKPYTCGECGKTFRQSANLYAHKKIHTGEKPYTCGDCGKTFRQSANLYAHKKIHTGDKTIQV
ZNF721 DBD1, sequence (Q8TF20 17-449): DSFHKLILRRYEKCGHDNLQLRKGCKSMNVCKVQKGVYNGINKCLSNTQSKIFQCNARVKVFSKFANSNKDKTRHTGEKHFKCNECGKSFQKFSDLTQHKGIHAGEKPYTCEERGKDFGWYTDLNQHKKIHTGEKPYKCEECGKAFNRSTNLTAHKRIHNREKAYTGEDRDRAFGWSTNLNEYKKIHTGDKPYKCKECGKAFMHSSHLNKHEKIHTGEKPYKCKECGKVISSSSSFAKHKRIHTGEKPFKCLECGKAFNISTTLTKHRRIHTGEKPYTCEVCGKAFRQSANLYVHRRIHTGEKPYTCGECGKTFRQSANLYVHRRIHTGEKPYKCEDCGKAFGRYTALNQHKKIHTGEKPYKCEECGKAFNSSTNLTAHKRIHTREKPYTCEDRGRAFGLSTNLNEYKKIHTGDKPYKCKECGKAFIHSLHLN
ZNF721 full-length, sequence (Q8TF20 other isoform, or with tags, fused parts or gaps): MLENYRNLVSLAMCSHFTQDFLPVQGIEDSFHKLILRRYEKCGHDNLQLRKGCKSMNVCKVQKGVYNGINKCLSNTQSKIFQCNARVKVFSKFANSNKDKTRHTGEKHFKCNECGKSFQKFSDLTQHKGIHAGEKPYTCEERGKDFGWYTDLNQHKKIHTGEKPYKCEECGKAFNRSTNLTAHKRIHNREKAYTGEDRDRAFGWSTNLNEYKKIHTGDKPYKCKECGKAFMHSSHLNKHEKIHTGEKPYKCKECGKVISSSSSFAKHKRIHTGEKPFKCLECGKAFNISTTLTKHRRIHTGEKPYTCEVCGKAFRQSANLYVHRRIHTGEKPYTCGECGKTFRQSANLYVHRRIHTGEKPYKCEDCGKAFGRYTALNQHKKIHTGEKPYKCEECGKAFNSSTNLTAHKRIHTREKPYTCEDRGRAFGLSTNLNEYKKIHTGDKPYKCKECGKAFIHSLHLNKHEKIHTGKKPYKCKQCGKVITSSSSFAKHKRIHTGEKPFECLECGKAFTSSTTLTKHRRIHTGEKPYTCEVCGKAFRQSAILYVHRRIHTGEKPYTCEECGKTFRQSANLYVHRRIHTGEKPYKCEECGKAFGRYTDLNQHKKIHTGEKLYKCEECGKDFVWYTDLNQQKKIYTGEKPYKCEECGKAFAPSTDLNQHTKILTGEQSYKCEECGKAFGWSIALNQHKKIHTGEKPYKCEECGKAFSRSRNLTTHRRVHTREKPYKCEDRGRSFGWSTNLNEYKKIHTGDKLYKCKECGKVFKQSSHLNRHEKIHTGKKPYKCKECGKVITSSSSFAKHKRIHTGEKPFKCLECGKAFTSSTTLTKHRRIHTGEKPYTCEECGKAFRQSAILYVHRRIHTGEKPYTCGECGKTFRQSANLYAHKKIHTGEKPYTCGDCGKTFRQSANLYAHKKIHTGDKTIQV

## CCCCCACCTC
ZNF721 full-length
  binding signal: 0.198 relative 10-mer count
ZNF721 DBD1
  binding signal: 0.00945 relative 10-mer count
ZNF721 DBD2
  binding signal: 0.00551 relative 10-mer count

## CACCCACCAC
ZNF721 full-length
  binding signal: 0.196 relative 10-mer count
ZNF721 DBD1
  binding signal: 0.00949 relative 10-mer count
ZNF721 DBD2
  binding signal: 0.00779 relative 10-mer count

## CGTCCCCACC
ZNF721 full-length
  binding signal: 0.115 relative 10-mer count
ZNF721 DBD1
  binding signal: 0.00541 relative 10-mer count
ZNF721 DBD2
  binding signal: 0.00467 relative 10-mer count

## CCACCCCCGA
ZNF721 full-length
  binding signal: 0.104 relative 10-mer count
ZNF721 DBD1
  binding signal: 0.00298 relative 10-mer count
ZNF721 DBD2
  binding signal: 0.00264 relative 10-mer count

## AGGTGGGGGG
ZNF721 full-length
  binding signal: 0.157 relative 10-mer count
ZNF721 DBD1
  binding signal: 0.0067 relative 10-mer count
ZNF721 DBD2
  binding signal: 0.00527 relative 10-mer count

## GCCCCCCCCC
ZNF721 full-length
  binding signal: 0.112 relative 10-mer count
ZNF721 DBD1
  binding signal: 0.00367 relative 10-mer count
ZNF721 DBD2
  binding signal: 0.00276 relative 10-mer count

## CCTCCCACCC
ZNF721 full-length
  binding signal: 0.255 relative 10-mer count
ZNF721 DBD1
  binding signal: 0.0139 relative 10-mer count
ZNF721 DBD2
  binding signal: 0.00599 relative 10-mer count

## CCCGCCTCCC
ZNF721 full-length
  binding signal: 0.183 relative 10-mer count
ZNF721 DBD1
  binding signal: 0.00954 relative 10-mer count
ZNF721 DBD2
  binding signal: 0.00156 relative 10-mer count

## CACCCCACAC
ZNF721 full-length
  binding signal: 0.138 relative 10-mer count
ZNF721 DBD1
  binding signal: 0.0055 relative 10-mer count
ZNF721 DBD2
  binding signal: 0.00875 relative 10-mer count

## ACCCCCCTCC
ZNF721 full-length
  binding signal: 0.142 relative 10-mer count
ZNF721 DBD1
  binding signal: 0.00624 relative 10-mer count
ZNF721 DBD2
  binding signal: 0.00336 relative 10-mer count

## CGGAAAAAAG
ZNF721 full-length
  binding signal: 0.109 relative 10-mer count
ZNF721 DBD1
  binding signal: 0.023 relative 10-mer count
ZNF721 DBD2
  binding signal: 0.0288 relative 10-mer count

## CCCCCTACCC
ZNF721 full-length
  binding signal: 0.155 relative 10-mer count
ZNF721 DBD1
  binding signal: 0.0072 relative 10-mer count
ZNF721 DBD2
  binding signal: 0.003 relative 10-mer count

## ACCAAAAAAA
ZNF721 full-length
  binding signal: 0.128 relative 10-mer count
ZNF721 DBD1
  binding signal: 0.00904 relative 10-mer count
ZNF721 DBD2
  binding signal: 0.0723 relative 10-mer count

## CCCACCCTCA
ZNF721 full-length
  binding signal: 0.114 relative 10-mer count
ZNF721 DBD1
  binding signal: 0.00573 relative 10-mer count
ZNF721 DBD2
  binding signal: 0.00971 relative 10-mer count

## CCGTCCCACC
ZNF721 full-length
  binding signal: 0.123 relative 10-mer count
ZNF721 DBD1
  binding signal: 0.00546 relative 10-mer count
ZNF721 DBD2
  binding signal: 0.00312 relative 10-mer count

## CACCCCCCTC
ZNF721 full-length
  binding signal: 0.127 relative 10-mer count
ZNF721 DBD1
  binding signal: 0.00633 relative 10-mer count
ZNF721 DBD2
  binding signal: 0.00479 relative 10-mer count

## CACGCCACCC
ZNF721 full-length
  binding signal: 0.103 relative 10-mer count
ZNF721 DBD1
  binding signal: 0.00344 relative 10-mer count
ZNF721 DBD2
  binding signal: 0.00587 relative 10-mer count

## GAAAAGCAGC
ZNF721 full-length
  binding signal: 0.106 relative 10-mer count
ZNF721 DBD1
  binding signal: 0.00147 relative 10-mer count
ZNF721 DBD2
  binding signal: 0.125 relative 10-mer count

## ACCCCCACCA
ZNF721 full-length
  binding signal: 0.145 relative 10-mer count
ZNF721 DBD1
  binding signal: 0.00573 relative 10-mer count
ZNF721 DBD2
  binding signal: 0.00503 relative 10-mer count

## ACCCACCCTC
ZNF721 full-length
  binding signal: 0.132 relative 10-mer count
ZNF721 DBD1
  binding signal: 0.00541 relative 10-mer count
ZNF721 DBD2
  binding signal: 0.00647 relative 10-mer count

## CCCACCCCCA
ZNF721 full-length
  binding signal: 0.28 relative 10-mer count
ZNF721 DBD1
  binding signal: 0.0118 relative 10-mer count
ZNF721 DBD2
  binding signal: 0.00647 relative 10-mer count

## CCCCACACCA
ZNF721 full-length
  binding signal: 0.118 relative 10-mer count
ZNF721 DBD1
  binding signal: 0.00417 relative 10-mer count
ZNF721 DBD2
  binding signal: 0.00575 relative 10-mer count

## CACCCAACCC
ZNF721 full-length
  binding signal: 0.123 relative 10-mer count
ZNF721 DBD1
  binding signal: 0.005 relative 10-mer count
ZNF721 DBD2
  binding signal: 0.00252 relative 10-mer count

## CACCCACCCA
ZNF721 full-length
  binding signal: 0.192 relative 10-mer count
ZNF721 DBD1
  binding signal: 0.00835 relative 10-mer count
ZNF721 DBD2
  binding signal: 0.00503 relative 10-mer count

## ACCACCCGCC
ZNF721 full-length
  binding signal: 0.125 relative 10-mer count
ZNF721 DBD1
  binding signal: 0.00445 relative 10-mer count
ZNF721 DBD2
  binding signal: 0.00312 relative 10-mer count

## CCCCCACACC
ZNF721 full-length
  binding signal: 0.231 relative 10-mer count
ZNF721 DBD1
  binding signal: 0.00821 relative 10-mer count
ZNF721 DBD2
  binding signal: 0.00779 relative 10-mer count

## AACAAGCAGC
ZNF721 full-length
  binding signal: 0.132 relative 10-mer count
ZNF721 DBD1
  binding signal: 0.0039 relative 10-mer count
ZNF721 DBD2
  binding signal: 0.0997 relative 10-mer count

From paper PMC13541613, “GHT-SELEX demonstrates unexpectedly high intrinsic sequence specificity and complex DNA binding of many human transcription factors”
